Assay outcomes from PubChem BioAssay.
Rows were chosen to be rich in hits. Some 6.6% of all compounds tested hit in one or more screens of this group.
KB-V1 cytotox: kills drug-selected multidrug resistant KB-V1 cells. KB-V1 MDR cells viability, CellTiter-Glo, 72 h. Potency, µM (top dose mostly 46.1 µM), hits mostly cytotoxic. 3.4% of 400,000 active. AID 1347076; further: on the % scale 0 is the no-effect control and ±100 the full control effect; nearly all actives have a fitted effect of over 60% in size
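Cytotoxicity toward P-gp-expressing KB-V1 cells was determined as loss of CellTiter-Glo luminescence after 72 h at 37 degrees C. Compounds were tested in quantitative HTS format across a concentration range, with curves fitted to normalized data.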
MCF10A rereplic: inducers of DNA re-replication in MCF 10A breast cells; MCF 10A DNA re-replication, Hoechst nuclear intensity, 48 h; Potency, µM (highest dose often 46.1 µM), inactives show at the highest dose activity, positive = re-replication, usual class: activators; 2.9% of 350,000 active; further: % of control where 0% means no effect; nearly all actives have a fitted effect of over 50% in size
RGS4 inhibitor: blocks human RGS4-accelerated GTP hydrolysis; 0.039% of 390,000 active; P49798; Potency, µM (doses to about 114 µM), without a hit: at the highest dose activity change, negative = inhibition, most hits filed as inhibitors; Transcreener GDP fluorescence polarization, RGS4-accelerated GTP hydrolysis; further: on the % scale 0 is the no-effect control and ±100 the full control effect; nearly all actives have a fitted effect of over 75% in size
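MLSMR compounds (23 nl, pin-transferred) preincubated 10 min at room temperature with a 500nM (2x) first reagent, then RGS4 at 900nM (2x) plus Transcreener GDP mix added; fluorescence polarization (620/688 nm) read before and after 90 min at 30 °C.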
KB-3-1 tox: kills parental KB-3-1 adenocarcinoma cells; KB-3-1 viability, CellTiter-Glo ATP luminescence, 72 h; Potency, µM (top dose mostly 46.1 µM), actives largely listed as cytotoxic; 1.4% of 400,000 active; AID 1347075; further: on the % scale 0 is the no-effect control and ±100 the full control effect; nearly all actives have a fitted effect of over 60% in size
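KB-3-1 parental drug-naive adenocarcinoma cells in DMEM/10% FBS, incubated 72 h at 37 C with pin-transferred compounds across a concentration series. Viability by CellTiter-Glo luminescence; concentration-response curves fitted after normalization.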
TSG101-PTAP inh: blocks PTAP/TSG101 interaction to inhibit HIV-1 budding. Q99816. Fluorescence polarization, FITC-PTAP peptide / Tsg101 binding. Potency, µM (series often up to 115 µM), for inactives: at the top dose activity change, negative = inhibition, hits mostly inhibitors. 340,000 tested, under 10 active. AID 493005; active means well fitted inhibition curve with a large enough effect in the main read-out, with a control signal flat, not every such curve was filed as active; inconclusive means small, poorly fitted or top-dose-only effect, or effect the other way, or a change in a side signal; inactive means no such curve, though single readings can be large or run the other way; further: % of control where 0% means no effect
Target sequence (Q99816 whole entry, looked up): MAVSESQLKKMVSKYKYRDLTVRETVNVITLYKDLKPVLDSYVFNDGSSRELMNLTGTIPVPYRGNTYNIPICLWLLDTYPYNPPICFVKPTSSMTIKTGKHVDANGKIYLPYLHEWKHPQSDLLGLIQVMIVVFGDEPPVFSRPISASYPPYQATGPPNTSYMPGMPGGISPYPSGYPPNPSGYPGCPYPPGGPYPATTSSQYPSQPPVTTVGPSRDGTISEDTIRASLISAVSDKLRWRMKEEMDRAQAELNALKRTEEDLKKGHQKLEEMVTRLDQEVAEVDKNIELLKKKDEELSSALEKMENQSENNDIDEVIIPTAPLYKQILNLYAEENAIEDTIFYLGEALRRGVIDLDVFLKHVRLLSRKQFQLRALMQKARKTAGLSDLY
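Compounds were pin-transferred onto Tsg101 binding domain (10 uM final) in HEPES pH 7.5 buffer, then FITC-PTAP peptide was added at 50 nM final. After 20 min at RT, polarization reported peptide displacement across a qHTS concentration series.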
SW480 rereplic: inducers of DNA re-replication in SW480 colon cancer cells. SW480 DNA re-replication, Hoechst DNA content imaging, 48 h. 1.8% of 340,000 active. AID 624297. Potency, µM (titrated, usually from 46.1 µM), inactives show at the highest dose re-replication activation, hits mostly activators; further: % of control where 0% means no effect; nearly all actives have a fitted effect of over 55% in size
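Per well, 250 cells were exposed to pinned compound for 48 hr. Nuclear DNA was visualised with Hoechst (40 min, 37 C) and total object intensity recorded by fluorescence scanning.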
Starred values were filed as active, the others as inactive; i = inactive; ? = inconclusive; nt = no result shown; [ ] = dose if it differs, or a comment. Unless noted, the call rests on the fitted dose curve; in most records, active means well fitted curve in the direction sought with a large enough effect; inconclusive means small, poorly fitted or top-dose-only effect, or another doubt; inactive means no such curve, though single readings can be large; an effect the other way counts as inactive or inconclusive. Potency means the concentration at half of the fitted maximal effect.

SMILES | KB-V1 cytotox | MCF10A rereplic | RGS4 inhibitor | KB-3-1 tox | TSG101-PTAP inh | SW480 rereplic
Cc1ccc2nc(N3C(=O)CNC3=S)sc2c1 | ? | 18µM* | -8% | ? | -6% | ?
O=C(Nc1ccccc1Oc1ccccc1)c1cccc([N+](=O)[O-])c1 | 18µM* | 10% | -7% | i | -3% | -3%
Cc1cccc(-n2c(SCC(=O)Nc3ccccc3Cl)nc3n[nH]c(C)c3c2=N)c1 | nt | nt | -9% | nt | nt | nt
COc1ccc(CN(C)C(=O)CCl)cc1 | i | ? | 5% | i | 0% | ?
Cc1ccc(Nc2nc(N)c([N+](=O)[O-])c(N3CCC(C)CC3)n2)cc1C | 23µM* | 0% | -2% | ? | -1% | ?
O=C(NCCCCNC(=O)c1ccc(Cl)s1)c1ccc(Cl)s1 | i | -11% | 33% | i | -1% | -4%
C=CCNc1nc(-c2ccccc2)c(C(=O)OCC)cc1C#N | ? | 15µM* | -17%[11.4 µM] | 10µM* | -3% | ?
NC(=O)/C(=N\OC(=O)c1ccco1)c1nc(-c2ccc(Br)cc2)cs1 | 9.2µM* | 12% | ? | ? | -4% | 16%
COc1ccc(S(=O)(=O)NCCc2nnc3ccc(SCC(=O)Nc4ccc(C(F)(F)F)cc4)nn23)cc1 | i | nt | -3% | i | nt | nt
O=C1CSC(c2cccs2)N1c1ccccc1 (configuration not stated) | i | -3% | 17% | ? | -6% | -2%
Cc1c(/C=N/O)sc2ccccc12 | 21µM* | -1% | 8% | ? | 0% | -4%
Cc1ccc2c(=O)cc(C(=O)Nc3ccc(S(=O)(=O)N4CCCCCC4)cc3)oc2c1C | i | nt | 13% | i | nt | nt
O=C(NCc1ccc2c(c1)OCO2)c1ccc(CSCc2ccc(Cl)cc2)o1 | 21µM* | ? | -12% | i | -5% | -5%
Cc1cc(C(=O)CN2C(=O)C(=O)N(Cc3ccccc3)C2=O)c(C)n1CC1COc2ccccc2O1 (configuration not stated) | i | 4.6µM* | -22% | i | -1% | 14%
O=C(CNS(=O)(=O)c1ccc(Br)s1)N1CCN(c2ncccn2)CC1 | 21µM* | -4% | 6% | i | 1% | -3%
O=[N+]([O-])c1ccc(CN2CCCCCC2)cc1 | i | 7% | -13% | i | -1% | -8%
CCOC(=O)c1ccc(-n2c(CCC(=O)O)ccc2-c2ccc(Br)cc2)cc1 | nt | nt | -49% | nt | nt | nt
C=CCn1c(=O)n2ncnc2c2c3c(sc21)CCCC3 | 15µM* | -1% | -26% | i | -8% | -10%
CCOC(=O)c1nnc(-c2ccc(C)cc2)nc1Oc1ccccc1Cl | i | 2.3µM* | -5% | i | 1% | ?
Cc1ccccc1Nc1c(-c2ccc(N3CCOCC3)cc2)nc2ccc(Cl)cn12 | i | nt | -19% | i | nt | nt
O=C(Nc1c(C(=O)O)oc2ccccc12)c1ccc(C(F)(F)F)cc1 | i | nt | -1% | i | nt | nt
Cc1ccc2nc(SCC(=O)NC3CCCc4ccccc43)[nH]c2c1 (configuration not stated) | 15µM* | 15µM* | 3% | ? | -8% | ?
COc1ccc(/C=N/NC(=O)c2cnccn2)c(OC)c1OC | i | -1% | 23% | i | -10% | 2%
COc1ccc(Nc2nc(N)c3cc(OC)c(OC)cc3n2)cc1 | nt | nt | 6% | nt | nt | nt
CN(C)c1ccc(/C=C/c2cncc3ccccc23)cc1 | i | nt | nt | i | nt | nt
OCC1(Cc2ccc(Cl)cc2)CCN(CCCc2ccccc2)CC1 | i | ? | 11% | i | 0% | 18µM*
Cc1cccc(N2CCN(C(=O)CCS(=O)(=O)c3ccc4c(c3)CC(=O)N4C)CC2C)c1 (configuration not stated) | i | nt | -17% | i | nt | nt
